Only some compounds are listed: those with a hit (about 14% of all), similar ones and a draw of the others.
LmPK inh – inhibitors of Leishmania mexicana pyruvate kinase. Q27686. purified LmPK, Kinase-Glo ATP luminescence, 1 h. Potency, µM (doses to about 57.5 µM), without a hit: at the top dose activity change, negative = inhibition, hits mostly inhibitors. hit rate 0.37% among 290,000; further: potency means the concentration at half of the fitted maximal effect; on the % scale 0 is the no-effect control and ±100 the full control effect
Target sequence (Q27686 whole entry, looked up): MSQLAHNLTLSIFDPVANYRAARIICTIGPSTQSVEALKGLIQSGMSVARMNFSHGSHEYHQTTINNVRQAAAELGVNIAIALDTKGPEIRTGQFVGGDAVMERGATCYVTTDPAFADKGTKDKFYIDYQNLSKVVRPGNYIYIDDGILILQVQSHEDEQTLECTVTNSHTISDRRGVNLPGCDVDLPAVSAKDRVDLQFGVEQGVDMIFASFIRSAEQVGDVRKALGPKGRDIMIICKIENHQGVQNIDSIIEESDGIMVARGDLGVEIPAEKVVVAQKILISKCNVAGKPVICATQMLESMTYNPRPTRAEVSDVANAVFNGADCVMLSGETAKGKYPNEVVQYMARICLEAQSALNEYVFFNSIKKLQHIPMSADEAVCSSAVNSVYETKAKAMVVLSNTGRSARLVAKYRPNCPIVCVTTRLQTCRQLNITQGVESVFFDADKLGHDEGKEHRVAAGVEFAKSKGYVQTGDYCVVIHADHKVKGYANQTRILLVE
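ATP generated from ADP (0.1 mM) and PEP (0.5 mM) by 0.1 nM LmPK over 1 h at room temperature (pH 7.2 imidazole buffer) was detected by coupled luciferase luminescence. Values were normalized to uninhibited and no-enzyme wells.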
NS1 function inh – blocks influenza NS1 protein function; Potency, µM (highest dose often 46.1 µM), inactives show at the highest dose activity, positive = more growth; hit rate 0.4% among 270,000; AID 2326; calls by dose curve; further: potency means the concentration at half of the fitted maximal effect; actives are rising curves; nearly all actives have a fitted effect of over 50% in size
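In this qHTS, NS1 from influenza A is expressed in budding yeast, where it slows growth. Cells are switched from glucose to 2% galactose medium (pH 6.0, -URA), treated with compound, and growth recovery is read at OD600.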
CHX counter – affects cycloheximide protein synthesis inhibition readout, counter-screen. hit rate 12% among 300,000. max response, %. AID 2314. cell reporter, cycloheximide protein synthesis inhibition counterscreen; in the data active means max response mostly above about 13%, no sharp cut-off; inactive means mostly below about 14%; further: read at 38.3 µM for the half of the compounds with a filed dose; 0% is about no effect
Shiga toxin inh – inhibitors of Shiga toxin in Vero cells; AID 2315; Vero cells, Shiga toxin protein synthesis inhibition reporter; inhibition, % at 38.7 µM; hit rate 9.2% among 290,000; in the data active means inhibition mostly above about 28%, no sharp cut-off; inactive means mostly below about 43%; further: 0% is about no effect
FBPA Giardia inh – Giardia lamblia aldolase inhibition. A8B2U2. purified Giardia FBPA. Potency, µM (doses to about 59.6 µM), for inactives: at the highest dose activity, negative = inhibition, hits mostly inhibitors. hit rate 0.71% among 290,000; further: potency means the concentration at half of the fitted maximal effect; on the % scale 0 is the no-effect control and ±100 the full control effect; nearly all actives have a fitted effect of over 55% in size
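40 nM FBPA preincubated 10 min at RT with compound (up to 57.5 uM final), then substrate plus GAPDH/TPI/NAD/arsenate coupling and diaphorase/resazurin added. Fluorescence read after 20 min at RT, 525/598 nm.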
The depositor's hits bear a star; [ ] = remark or other dose. Unless noted, the call rests on the fitted dose curve; in most records, active means well fitted curve in the direction sought with a large enough effect; inconclusive means small, poorly fitted or top-dose-only effect, or another doubt; inactive means no such curve, though single readings can be large; an effect the other way counts as inactive or inconclusive.

What do the screens show for `O=[N+]([O-])c1ccc(N2CCCCC2)s1`?
LmPK inh: 3%; CHX counter: 18*; Shiga toxin inh: -5; FBPA Giardia inh: inconclusive

How did CCCCN(CCCC)CCCOC(=O)c1ccc(N)cc1 do in these assays?
LmPK inh: -1%; NS1 function inh: -2%; CHX counter: -4; Shiga toxin inh: 11; FBPA Giardia inh: -3%

What do the screens show for `c1ccc(-c2ccccc2-c2nc(-c3cccnc3)no2)cc1`?
LmPK inh: 2%; NS1 function inh: -102%; CHX counter: -1; Shiga toxin inh: -6; FBPA Giardia inh: -6%

How did Cc1cccc(N2C(=O)NC(=O)/C(=C\c3cnc(-c4ccccc4)nc3)C2=O)c1 do in these assays?
LmPK inh: 7%; NS1 function inh: 15%; CHX counter: 14*; Shiga toxin inh: 43; FBPA Giardia inh: -7%

How did O/N=C1\CCSc2ccc(F)cc21 do in these assays?
LmPK inh: 12%; NS1 function inh: 7%; CHX counter: 33*; Shiga toxin inh: 58*; FBPA Giardia inh: -16%

Results for COc1cccc(-c2nnc(SCC(=O)Nc3cc(C)on3)o2)c1 ?
LmPK inh: 3%; NS1 function inh: -4%; CHX counter: 25*; Shiga toxin inh: 54; FBPA Giardia inh: 9%

How did CN(CCCC(=O)Nc1ccc(OC(F)F)cc1)S(=O)(=O)c1ccc(F)cc1 do in these assays?
LmPK inh: -5%; NS1 function inh: -17%; CHX counter: 4; Shiga toxin inh: -6; FBPA Giardia inh: 3%

How did CC(=O)Nc1ccc(/C=C/c2nc(-c3ccccc3O)n[nH]2)cc1 do in these assays?
LmPK inh: -6%; NS1 function inh: 7%; CHX counter: 48*; Shiga toxin inh: 57*; FBPA Giardia inh: -15%

Results for c1csc(-c2nc3ccccc3s2)c1 ?
LmPK inh: inconclusive; NS1 function inh: -2%; CHX counter: 56*; Shiga toxin inh: 96*; FBPA Giardia inh: -6%

How did CCCc1nc2ccc([N+](=O)[O-])cc2[nH]1 do in these assays?
LmPK inh: -2%; NS1 function inh: -4%; CHX counter: 11; Shiga toxin inh: -7; FBPA Giardia inh: -6%

How did COc1ccc(-c2oc3cccnc3c2-c2ccc(OC)nc2)cc1 do in these assays?
LmPK inh: 1%; NS1 function inh: -58%; CHX counter: 25*; Shiga toxin inh: 22*; FBPA Giardia inh: -2%

How did CCC(Oc1ccccc1)C(=O)Nc1cc(C)on1 (stereo unspecified) do in these assays?
LmPK inh: -3%; NS1 function inh: 5%; CHX counter: 15*; Shiga toxin inh: 38*; FBPA Giardia inh: 4%

How did NC(=O)c1ccccc1OCCOc1ccc(Br)cc1 do in these assays?
LmPK inh: -2%; NS1 function inh: -35%; CHX counter: 17*; Shiga toxin inh: 57*; FBPA Giardia inh: 8%

Results for COc1ccc2cc(OCC(=O)NNC(=O)Nc3ccc(C(C)=O)cc3)ccc2c1 ?
LmPK inh: -5%; NS1 function inh: -6%; CHX counter: 21*; Shiga toxin inh: 48

What do the screens show for `O=C(COc1ncnc2sccc12)NC1CCS(=O)(=O)C1` (stereo unspecified)?
LmPK inh: 5%; NS1 function inh: 6%; CHX counter: -2; Shiga toxin inh: 6; FBPA Giardia inh: -4%

How did Cc1ccc(C#CC2C=CC(Oc3ccc4c(c3)OCO4)C(CO)O2)c(C)c1 (stereo unspecified) do in these assays?
FBPA Giardia inh: 0%[12.9 µM]

How did NS(=O)(=O)c1ccc(CCNC(=O)C(=O)c2cn(CC(=O)N3CCCC3)c3ccccc23)cc1 do in these assays?
LmPK inh: -3%; NS1 function inh: 0%; CHX counter: -2; Shiga toxin inh: 14; FBPA Giardia inh: -20%

How did Cn1cc(-c2nc3cncnc3n(Cc3ccc(F)cc3)c2=O)c2ccccc21 do in these assays?
FBPA Giardia inh: -3%

How did Cc1ccnc(SCc2cc(=O)c(OC(=O)c3cccs3)co2)n1 do in these assays?
LmPK inh: 0%; CHX counter: -1; Shiga toxin inh: 18; FBPA Giardia inh: -3%

How did CC(=O)OCC1OC(n2cnc3c(=O)[nH]cnc32)C(OC(C)=O)C1OC(C)=O (stereo unspecified) do in these assays?
FBPA Giardia inh: 0%

What do the screens show for `CCOC(=O)c1sc(NC(=O)Cc2ccccc2OC)nc1C`?
LmPK inh: 4%; NS1 function inh: 0%; CHX counter: 4; Shiga toxin inh: -4; FBPA Giardia inh: 6%

What do the screens show for `Cc1cc(C(=O)COc2ncnc3sccc23)c(C)n1C1CC1`?
LmPK inh: 4%; NS1 function inh: -48%; CHX counter: 49*; Shiga toxin inh: 92*; FBPA Giardia inh: -7%

How did CCc1ccccc1NC(=O)CNCC(=O)Nc1ccccc1CC do in these assays?
LmPK inh: 0%; NS1 function inh: 2%; CHX counter: -1; Shiga toxin inh: -14; FBPA Giardia inh: -8%

Results for O=C1[C@@H]2Cc3c([nH]c4ccccc34)C(c3ccccc3)N2C(=O)CN1C1CCN(Cc2ccccc2)CC1 (stereo partly specified) ?
LmPK inh: 0%; NS1 function inh: 1%; CHX counter: -10; Shiga toxin inh: -6; FBPA Giardia inh: 3%

Results for Cc1ccc(C(=O)/C=C/c2cn(CN3CCN(C)CC3)c3ccccc23)cc1 ?
LmPK inh: 3%; NS1 function inh: -17%; CHX counter: 35*; Shiga toxin inh: 85*; FBPA Giardia inh: -15%

Results for CC(=O)C1=C(C)OC(N)=C(C#N)C1c1ccco1 (stereo unspecified) ?
LmPK inh: 17%; NS1 function inh: 7%; CHX counter: -2; Shiga toxin inh: -26; FBPA Giardia inh: inconclusive

What do the screens show for `CCC1CCCCN1CCCNC(=O)Cn1nc(C)n2nc(-c3ccccc3)cc2c1=O` (stereo unspecified)?
LmPK inh: 3%; NS1 function inh: 1%; CHX counter: 0; Shiga toxin inh: -2

How did COC[C@@H](O)[C@@H](OC)[C@H](OC)[C@H](Cc1c(OC)cc(OC)cc1OC)OC do in these assays?
FBPA Giardia inh: 1%

How did CCOC(=O)Cn1c(=O)c(-c2cc(Br)ccc2N)nc2ccccc21 do in these assays?
LmPK inh: 0%; NS1 function inh: 3%; CHX counter: -2; Shiga toxin inh: -5; FBPA Giardia inh: 0%

Results for Fc1cccc(NC(=S)NNc2ccccc2)c1 ?
LmPK inh: 0%; NS1 function inh: -48%; CHX counter: 34*; Shiga toxin inh: 45*; FBPA Giardia inh: inconclusive

How did CCOc1ccc(-c2nnc(SCC(=O)NC(C)(C)C)nc2-c2ccc(OCC)c(OC)c2)cc1OC do in these assays?
LmPK inh: 5%; NS1 function inh: 3%; CHX counter: -3; Shiga toxin inh: -4; FBPA Giardia inh: -4%

How did Cc1cc(C)cc(NC2=C(N)C(=O)c3ccccc3C2=O)c1 do in these assays?
LmPK inh: -6%; NS1 function inh: -1%; CHX counter: 43*; Shiga toxin inh: 122*; FBPA Giardia inh: -18%

What do the screens show for `CCOC(=O)CCSc1nc(C)c2cc(OC)ccc2n1`?
LmPK inh: 1%; NS1 function inh: 3%; CHX counter: 51*; Shiga toxin inh: 80*; FBPA Giardia inh: -13%

What do the screens show for `CCCCc1cc2c(cn1)=C(OC(=O)c1ccc(Cl)nc1)C(C)(OC(=O)CC)C(=O)C=2` (stereo unspecified)?
LmPK inh: 0%[11.5 µM]; FBPA Giardia inh: -2%[12.9 µM]

Source: PubChem (National Center for Advancing Translational Sciences (NCATS))
